From PubChem
TGFb inhibitor: blocks TGF-b signaling. HepG2 CAGA-GFP TGF-b/SMAD3 reporter, GFP fluorescence, 18 h; TGF-beta stimulated, 500 pg/mL final. Potency, µM (doses to about 46.1 µM), inactives show at the highest dose activity, negative = inhibition, hits mostly inhibitors. actives 1.2% (n = 410,000); note: % is set by controls: 0 for no effect and ±100 for the full control effect; nearly all actives have a fitted effect of over 65% in size
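Inhibition of TGF-beta-driven CAGA-GFP reporter expression in HEPG2 cells is measured by cellular GFP fluorescence after 18 h stimulation with 500 pg/mL recombinant TGF-beta in 1% FBS medium at 37 degrees C.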
ATXN2 expr inh: inhibitors of ATXN2 expression; HEK-293 ATXN2-luciferase reporter, luminescence, 24 h; Potency, µM (titrated, usually from 57 µM), without a hit: at the highest dose activity change, negative = inhibition, actives largely listed as inhibitors; actives 0.72% (n = 360,000); AID 1745845; note: % is set by controls: 0 for no effect and ±100 for the full control effect; nearly all actives have a fitted effect of over 55% in size
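qHTS (up to 57 uM final) was run with 24 h compound exposure of reporter cells at 37 °C. Each well was multiplexed: SteadyGlo luminescence measured ATXN2-luciferase expression after a fluorogenic Gly-Phe-AFC viability readout (25 uM final).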
HT1080-NT tox: kills 2HG-producing HT-1080-NT fibrosarcoma cells | HT-1080-NT fibrosarcoma viability, CellTiter-Glo ATP luminescence, 48 h | Potency, µM (doses to about 46.1 µM), without a hit: at the top dose activity, negative = less viability, usual class: cytotoxic | actives 1.6% (n = 360,000) | AID 686970;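 note: NT is the 2HG producing partner of a matched IDH1 knockdown line; 0% = DMSO-treated cells and -100% = media-only wells without cells; nearly all actives have a fitted effect of over 55% in size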
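Fibrosarcoma NT cells, 750 per well in 5% FBS RPMI, were exposed to compound for 48 hours. Viability: CellTiter-Glo luminescence.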
HepG2 tox: HepG2 cytotoxicity, counter-screen for TGF-b inhibitors. HepG2 CAGA-GFP viability, ATP luminescence, 18 h. actives 0.76% (n = 410,000). AID 588856. Potency, µM (series often up to 46.1 µM), for the others: top-dose activity change, negative = cytotoxicity, most hits filed as cytotoxic
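HepG2 CAGA-GFP cells (1000/well, DMEM with 1% FBS) received compound, then TGF-beta at 500 pg/mL final, and were incubated 18 hours at 37 degrees C. Viability was read by CellTiter-Glo luminescence. Media-only wells were set as complete cell-killing and DMSO as no toxicity.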
HT1080 IDH1KD tx: kills HT-1080 cells with IDH1 knockdown; Potency, µM (highest dose often 46.1 µM), for inactives: at the highest dose activity, negative = toxicity, hits mostly cytotoxic; HT-1080 IDH1 knockdown viability, ATP luminescence, 48 h; actives 2% (n = 360,000);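 note: 0% = DMSO wells and -100% = cell-free medium wells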
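HT-1080-IDH1KD cells (IDH1 knocked down), 750/well in RPMI with 5% FBS, treated with compound 48 h at 37 degrees C. Viability by CellTiter-Glo luminescence, normalised to DMSO and no-cell wells; concentration-response curves classed.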
S2 tox: reduces viability in counter-screen for ATXN expression inhibitors | S2 cells (HEK-293 line with an ATXN2-luciferase reporter) viability, CellTiter-Fluor protease fluorescence, 24 h | Potency, µM (doses to about 56.7 µM), most hits filed as cytotoxic | actives 0.49% (n = 400,000); note: nearly all actives have a fitted effect of over 40% in size
Active calls of the source: *; ! = not active in a repeat. Most compounds without a hit are left out; they make up all but 3.9% or so of the library. Calls come from the whole dose curve; as a rule, active = well fitted curve in the direction sought with a large enough effect; inconclusive = small, poorly fitted or top-dose-only effect, or another doubt; inactive = no such curve, though single readings can be large; an effect the other way counts as inactive or inconclusive. Potency is the fitted concentration of half-maximal effect.

CCCCCc1cc(=O)oc2c(C(CCN3CCCC3)c3ccc(N(C)C)cc3)c(OC)cc(OC)c12 (stereo unspecified) was read as TGFb inhibitor inconclusive, ATXN2 expr inh inconclusive, HT1080-NT tox -20.5%, HepG2 tox 12.6µM*, HT1080 IDH1KD tx -24.2% and S2 tox 31.6µM*.
CCOc1ccc(-n2nc3ccc(NC(=O)Cc4ccccc4)cc3n2)cc1 was read as TGFb inhibitor inconclusive, ATXN2 expr inh inconclusive, HepG2 tox -93.4% and S2 tox 14.1µM*.
Screening CCOC(=O)COc1cccc2c(=O)n(CC(=O)NCc3ccc(F)cc3)ccc12 returned TGFb inhibitor inconclusive, HT1080-NT tox 1.16µM*, HepG2 tox -7.1%, HT1080 IDH1KD tx 1.03µM* and S2 tox inconclusive.
Screening COc1ccccc1Cc1nc2ccccc2nc1SCC(=O)N1CCC(C)CC1 returned TGFb inhibitor 15.8µM*, ATXN2 expr inh 0.8%, HepG2 tox -59.6% and S2 tox inconclusive.
`Cc1ccc(-c2ccccc2NC(=O)CS(=O)CC(=O)Nc2ccc(C)c(Cl)c2)o1` (stereo unspecified) gave TGFb inhibitor 3.0%, ATXN2 expr inh inconclusive, HT1080-NT tox -3.0%, HepG2 tox -13.3%, HT1080 IDH1KD tx 23.1µM* and S2 tox inactive.
`N=c1n(CCN2CCCCC2)c2ccccc2n1CC(=O)c1ccc(Cl)c(Cl)c1` gave TGFb inhibitor inconclusive, ATXN2 expr inh inconclusive, HT1080-NT tox 20.6µM*, HepG2 tox -186.7%, HT1080 IDH1KD tx 20.6µM* and S2 tox inactive.
Screening Cc1cc(OCc2cc(C(=O)NC(C)c3c(C)nn(C)c3C)no2)cc(C)c1Cl (stereo unspecified) returned TGFb inhibitor 11.2µM*, ATXN2 expr inh inconclusive, HT1080-NT tox inconclusive, HepG2 tox -31.6%, HT1080 IDH1KD tx inconclusive and S2 tox inactive.
For COc1cccc(CNC(=O)c2c(OC)cc(=O)n3c2CCN(C(=O)c2cc(F)cc(F)c2)CC3)c1 the results were S2 tox inactive.
COC(=O)c1scc(-c2ccc(C)cc2)c1S(=O)(=O)N1CCN(c2cccc(OC)c2)CC1 was read as TGFb inhibitor inconclusive, ATXN2 expr inh -9.1%, HepG2 tox -21.9% and S2 tox inactive.
CNc1sc(C(=O)c2ccc(F)cc2)c(N)c1-c1nc2ccccc2s1 was read as TGFb inhibitor -21.4%, ATXN2 expr inh 34.6%, HT1080-NT tox 11.2µM*, HepG2 tox -0.3%, HT1080 IDH1KD tx 6.31µM* and S2 tox inactive.
`CCOc1ccccc1NC(=O)c1c(NCc2sccc2C)sc2c1CCCCC2` gave TGFb inhibitor inconclusive, ATXN2 expr inh inconclusive, HepG2 tox -34.6% and S2 tox inconclusive.
`CCOC(=O)c1nnc2c(-c3ccc(Cl)cc3)c(C)nn2c1N` gave TGFb inhibitor inconclusive, ATXN2 expr inh -2.3%, HepG2 tox -1.4% and S2 tox inactive.
For Cc1ccc(NC(=O)CN2CCSc3ccc(S(=O)(=O)N4CCCC4)cc32)cc1C the results were TGFb inhibitor inconclusive, ATXN2 expr inh -33.4%, HepG2 tox 0.0% and S2 tox 14.1µM*.
COC(=O)c1ccc2nc(C)cc(Nc3ccccc3C)c2c1 was read as TGFb inhibitor -10.8%, ATXN2 expr inh -19.0%, HT1080-NT tox -16.3%, HepG2 tox -22.7%, HT1080 IDH1KD tx -5.4% and S2 tox inactive.
For COc1ccc(C(=O)c2cc(OC)c(OC)c(OC)c2)cc1OC the results were TGFb inhibitor -30.9%, ATXN2 expr inh -2.7%, HT1080-NT tox inconclusive, HepG2 tox -26.7%, HT1080 IDH1KD tx 11.6µM* and S2 tox inconclusive.
Screening COc1ccc(S(=O)(=O)Nc2cccc3ccc(O)cc23)cc1 returned TGFb inhibitor inconclusive, ATXN2 expr inh inconclusive, HT1080-NT tox 3.26µM*, HepG2 tox 3.9%, HT1080 IDH1KD tx 5.17µM* and S2 tox inconclusive.
Screening CCCCCOc1ccc(C(=O)OC(C)C(=O)NCc2ccco2)cc1 (stereo unspecified) returned TGFb inhibitor -7.0%, ATXN2 expr inh -3.4%, HT1080-NT tox inconclusive, HepG2 tox -25.1%, HT1080 IDH1KD tx 20.6µM* and S2 tox inactive.
COc1ccc(CC(N)c2csc(Nc3cccc(OC)n3)n2)cc1 (stereo unspecified) was read as TGFb inhibitor inconclusive, ATXN2 expr inh -7.8%, HT1080-NT tox 25.9µM*, HepG2 tox 12.6µM*, HT1080 IDH1KD tx -24.6% and S2 tox inconclusive.
Screening CC(=O)NC(CC(=O)NNC(=O)C(C)Oc1ccccc1F)c1ccccc1 (stereo unspecified) returned TGFb inhibitor -9.8%, ATXN2 expr inh 9.1%, HT1080-NT tox 5.5%, HepG2 tox 4.7%, HT1080 IDH1KD tx 4.5% and S2 tox inactive.
For C=C(C)COc1ccc(-c2[nH]ncc2Oc2ccc(OC)cc2)c(O)c1 the results were TGFb inhibitor inconclusive, ATXN2 expr inh 5.1%, HT1080-NT tox inconclusive, HepG2 tox -95.8%, HT1080 IDH1KD tx inconclusive and S2 tox inactive.
Screening O=C(NNC(=S)Nc1ccc(Cl)cc1)c1ccccc1OC(F)F returned TGFb inhibitor 14.1µM*, ATXN2 expr inh inconclusive, HT1080-NT tox inconclusive, HepG2 tox -59.3%, HT1080 IDH1KD tx inconclusive and S2 tox inactive.
Screening Cn1cc(C=CC(=O)c2cccc(F)c2)cc1C=CC(=O)NO returned ATXN2 expr inh 35.6%.
`CC1(C)CC(=O)C=C(c2ccc(-c3cnc4ccccc4c3)cc2)C1=O` gave TGFb inhibitor -5.9%, ATXN2 expr inh inconclusive, HT1080-NT tox 1.9%, HepG2 tox -23.1%, HT1080 IDH1KD tx 7.1% and S2 tox 7.94µM*.
C[C@@]12CCC3[C@@](CC[C@@H]4[C@](C)(C(=O)O)CCC[C@@]34C)(C[C@H]1O)C2 (stereo partly specified) was read as TGFb inhibitor 11.1%, HT1080-NT tox 1.9%, HepG2 tox -7.1%, HT1080 IDH1KD tx 0.0% and S2 tox inactive.
